Compounds with a hit are over-represented: about 2.5% of the library has one in this group of screens.
D2 ag-1: agonists of human D2 dopamine receptor (beta-arrestin); P14416; DiscoveRx PathHunter D2 beta-arrestin, luminescence, 90 min; 100% = 57 uM dopamine signal; activation, % (no concentration beside the values); actives 0.084% (n = 360,000); AID 624465; in the data active = activation above about 40%; inconclusive = between about 15% and that limit
Target sequence (P14416 whole entry, looked up): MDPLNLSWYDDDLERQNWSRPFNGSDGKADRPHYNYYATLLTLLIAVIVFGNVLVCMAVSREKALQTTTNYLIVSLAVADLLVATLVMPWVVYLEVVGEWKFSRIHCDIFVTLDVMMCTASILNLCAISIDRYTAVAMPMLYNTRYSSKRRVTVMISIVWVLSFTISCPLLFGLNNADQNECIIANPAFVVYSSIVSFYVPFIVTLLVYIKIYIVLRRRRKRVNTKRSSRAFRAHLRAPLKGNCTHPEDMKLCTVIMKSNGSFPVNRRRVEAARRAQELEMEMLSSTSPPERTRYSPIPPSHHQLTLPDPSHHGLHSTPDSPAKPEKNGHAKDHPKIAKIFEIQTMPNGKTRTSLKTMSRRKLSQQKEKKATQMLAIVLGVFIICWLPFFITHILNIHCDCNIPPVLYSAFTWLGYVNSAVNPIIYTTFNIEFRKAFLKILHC
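Agonist mode: compounds alone added to overnight-plated D2 PathHunter cells for 90 min at 37 C, with 57 uM final dopamine (EC100) defining full response. Beta-arrestin recruitment detected by chemiluminescent reagent, read after 1 h at ambient temperature.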
Apoferritin bind: binds horse apoferritin like a general anesthetic; P02791; apoferritin/1-aminoanthracene competitive binding, fluorescence; Potency, µM (doses to about 77.5 µM), for inactives: top-dose activity change, negative = displacement, most hits filed as inhibitors; actives 0.074% (n = 350,000); active = well fitted inhibition curve with a large enough effect; inconclusive = small, poorly fitted or top-dose-only effect; inactive = no such curve, though single readings can be large or run the other way; note: potency is the fitted concentration of half-maximal effect; % is set by controls: 0 for no effect and ±100 for the full control effect; nearly all actives have a fitted effect of over 20% in size
Target sequence (P02791 2-175 limits assumed): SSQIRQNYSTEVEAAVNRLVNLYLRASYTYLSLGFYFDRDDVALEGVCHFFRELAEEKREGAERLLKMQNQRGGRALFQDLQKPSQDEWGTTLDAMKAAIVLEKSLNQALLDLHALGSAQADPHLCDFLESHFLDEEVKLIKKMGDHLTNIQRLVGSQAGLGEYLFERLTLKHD
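Horse-spleen apoferritin (10 uM) was mixed with 50% saturated 1-aminoanthracene in PBS, exposed to compounds for 10 min at room temperature, and read for fluorescence (ex 380 nm, em 535 nm). Competitive displacement was fitted with a four-parameter Hill equation.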
D2 PAM-1: positive allosteric modulators of human D2 dopamine receptor. potentiation, % at 10 µM. P14416. AID 485347. actives 0.34% (n = 340,000). HEK293 T-REx D2, calcium flux, EC20 dopamine potentiation;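 active = potentiation over 3 SD above the plate norm, cut at about 30% in these data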; note: 0% is about no effect
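Using a no-wash calcium dye in inducible, force-coupled HEK293 Trex cells expressing D2, we tracked fluorescence each second for 180 s after compound, then for 180 s after EC20 dopamine to detect augmented signalling.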
D2 ag-2: agonists of human D2 dopamine receptor. P14416. HEK293 T-REx D2 cells, calcium flux agonist mode. activation, % at 2 µM. actives 0.53% (n = 340,000). AID 485358;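 active = activation over 3 SD above normal in the single-dose calcium agonist read, cut at about 30% in these data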; note: 0% is about no effect
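In this primary screen, compounds producing a positive calcium signal within 180 s of addition to tetracycline-induced, force-coupled HEK293 Trex D2 cells are flagged; cells are dye-loaded with a no-wash calcium kit beforehand.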
D2 antagonist: antagonists of human D2 dopamine receptor; inhibition, % at 10 µM; HEK293 TREx D2 cells, calcium flux, dopamine EC80; AID 485344; actives 2% (n = 340,000); in the data active = inhibition above about 30%; inactive = below that, where a call was filed; note: 0% is about no effect
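Antagonism is scored as inhibition of an EC80 dopamine-evoked calcium signal in a force-coupled, tetracycline-inducible HEK293 T-REx D2 line, with compound present 180 s before agonist.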
D2 PAM-2: positive allosteric modulators of human D2 dopamine receptor | P14416 | DiscoveRx D2 beta-arrestin cells, luminescence, 90 min; 100% = 57 uM dopamine signal | potentiation, % (concentration not given with the values) | actives 0.23% (n = 360,000) | AID 624464; in the data active = potentiation above about 50%; inconclusive = mostly about 30% to 49%
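D2 cells co-treated with compound plus 50 nM dopamine (EC20) for 90 min at 37 deg C to detect potentiation. Beta-arrestin recruitment was read as enzyme-fragment luminescence after 1 h at ambient temperature. Full response was set by 57 uM dopamine.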
* hit, by the source's call; ? = inconclusive; . = not tested or not shown.

SMILES	D2 ag-1	Apoferritin bind	D2 PAM-1	D2 ag-2	D2 antagonist	D2 PAM-2
CCC(=O)Nc1sc2c(c1C(N)=O)CCN(Cc1ccccc1)C2	-5	253%	-4	55*	38*	-13
COc1cc(C(=O)O/N=C2\C=CC(=O)C(C)=C2)cc(OC)c1OC	13	-23%	-4	1	-1	28
O=C(NCCCN1CCCCC1)c1ccc2c(c1)ncn2C1CCCC1	-4	0%	-4	0	30*	-25
CCOC(=O)c1c(S(=O)(=O)NCC2CCN(CCc3cccs3)CC2)c(C)n(C)c1C	-4	-6%	-21	0	43*	-60
CCCC(=O)C1=C(c2ccc(C)cc2)N(C(=O)CCC)n2cnnc2S1	.	-4%	-10	0	.	.
CCOc1cc(C(=O)Nc2ccc3c(c2)OCO3)ccc1OCCOc1ccccc1Cl	3	-9%	0	1	32*	-9
CN1CCN(CCC(=O)Nc2cccc(Br)c2)CC1	-1	-11%	-14	0	7	-11
CC1CN(C(=O)CSc2cn(CC(=O)N3CCOCC3)c3ccccc23)CC(C)O1 (configuration not stated)	2	-3%	15	0	-7	-3
OCCNCC(O)Cn1c2ccccc2c2ccccc21 (configuration not stated)	-6	-6%	-3	0	6	-1
Cc1ccc(S(=O)(=O)Nc2cc3c(C(=O)Nc4ccccc4)c(C)oc3c3ccccc23)cc1	13	6%	-3	1	0	84*
O=C(CCC(=O)N/N=C/c1ccc(Br)s1)NCc1ccccc1	-1	-7%	9	0	-12	-9
Cn1c2ccccc2c2c(C(=O)O)cn(C3CCCC3)c(=O)c21	-6	4%	-5	0	-4	-5
CN1CCC(=C2c3ccccc3CCc3sccc32)CC1	-8	-15%	-26	1	86*	-36
CCOc1c(Cl)cc(C(=O)NCCN2CCCCC2)cc1Cl	1	0%	-9	0	34*	-17
C=C(C)Cn1c2ccc(NC(=S)NCc3ccccc3F)cc2c(=O)n1C	103*	.	.	.	.	-6
CCn1nnnc1-c1ccc(OC)c(S(=O)(=O)Nc2ccc(OC)cc2)c1	1	3%	-4	0	36*	7
OCC1(CCc2ccccc2)CCCN(C/C=C/c2ccccc2)C1 (configuration not stated)	5	?	-22	-1	45*	-21
COc1cc(C(=O)ON=C2C=C(C)C(=O)C(C)=C2)cc(OC)c1OC	15	2%	3	0	22	64*
CCCCNC(=O)CSc1nc2ccc(N3CCOCC3)cc2c(=O)n1CCc1ccccc1	-3	3%	14	0	-9	-4
CN(C)c1ccc(NC(=O)c2cccc(N3C(=O)C4C5C=CC(C5)C4C3=O)c2)cc1 (configuration not stated)	1	?	18	1	36*	4
CC[n+]1c(/C=C/N(C)c2ccccc2)oc2ccc(Cl)cc21	?	-22%	12	-2	-10	59*
CCC(C)(C)NC(=O)CN(C(=O)CNS(=O)(=O)c1ccccc1)c1ccc2c(c1)OCCO2	-1	-15%	-2	-1	9	-1
Cc1ccc(SCC(=O)Nc2ccc(N3CCN(C)CC3)c(F)c2)c(C)c1	0	?	-17	5	3	57*
Cc1cc(C)cc(C(=O)Nc2ccc3[nH]c(=O)[nH]c3c2)c1	4	-2%	-2	0	30*	0
CC1Sc2ccc(S(=O)(=O)CCC(=O)Nc3ccc(C(C)C)cc3)cc2NC1=O (configuration not stated)	3	-16%	17	1	52*	5
SMILES	D2 ag-1	Apoferritin bind	D2 PAM-1	D2 ag-2	D2 antagonist	D2 PAM-2
COC(=O)c1c(NC(=O)c2nn(C)cc2Cl)sc2c1CCCC2	-4	3%	.	.	.	-14
COc1ccc(N=Cc2c(O)n(-c3cccc(C)n3)c(=O)c3ccccc23)cc1	-2	-10%	-3	-1	32*	-2
CCCCCC1=CCC/C1=N\NC(=O)c1ccc2c(c1)OCO2	1	-21%	-3	1	31*	-9
Cc1onc(-c2ccccc2Cl)c1C(=O)Nc1sc2c(c1C#N)CCC2	0	-4%	10	0	-11	3
C=CCn1c(SCC(=O)Nc2ncc(Cc3ccc(Br)cc3)s2)nnc1-c1ccncc1	4	?	32*	0	16	-8
CN(Cc1ccccc1)C(=O)c1cccc(NC(=O)c2ccco2)c1	-5	7%	-8	0	-8	-5
COC(=O)c1ccc(NC(=S)N2CCC(C(N)=O)CC2)cc1	0	-7%	6	1	3	-2
Clc1ccc(SCc2cc(-c3ccccc3)no2)cc1	0	-12%	3	0	-26	-22
Fc1ccccc1N1CCN(c2nc3ccccc3c3nc(-c4ccccc4)nn23)CC1	.	4%	0	0	.	.
O=C(O)c1ccccc1SCC(=O)N1CCCCC1	-1	-9%	3	0	0	3
COc1ccc(CNC(=O)C(=O)NC2CC(C)(C)NC(C)(C)C2)cc1	2	-5%	-4	1	-8	-4
N#CCCn1c2ccccc2c2nc3ccccc3nc21	-14	-3%	-6	0	3	-13
Cn1c(CCN2CCOCC2)nc2cc(NS(=O)(=O)c3ccccc3)ccc21	-2	-3%	24	0	-3	-5
O=C(NCc1ccco1)C(c1ccccc1F)N(CC1CCCO1)C(=O)Cn1nnc2ccccc21 (configuration not stated)	-4	-11%	5	0	-14	-8
CC(O)(CS(=O)(=O)Cc1ccccc1)c1ccc(Cl)cc1 (configuration not stated)	0	2%	18	-1	-5	-1
O=C(NCC(c1cccnc1)N1CCN(c2ccccc2)CC1)OCc1ccccc1 (configuration not stated)	5	2%	31*	0	-3	-4
CC(C)c1nnc(N2C(=O)C(O)=C(C(=O)c3cccs3)C2c2ccccc2)s1 (configuration not stated)	-2	-9%	3	166*	48*	-2
Nc1ccc2c(c1)Cc1cc([N+](=O)[O-])ccc1-2	-7	-19%	-8	47*	13	-12
C=CCn1c(SCC(=O)Nc2cc(C)on2)nc2sc(C)c(C)c2c1=O	2	-4%	.	.	.	0
COC(=O)CN1C(c2ccc(OC)cc2)=Nc2ccc(Cl)cc2C1c1ccccc1 (configuration not stated)	3	1%	-24	1	91*	9
C=CCc1c(C)nc2c(C(=O)O)cnn2c1C	-3	-8%	12	0	-1	0
